The record followed here is the OligoGym collection.
Also: reference of the scale not given here.

The first experiment concerns the target PSMD14. As to the kind of experiment: pooled miR-30 sensor sort-seq; sequence = guide strand. The settings on record: shRNA.
TTTGTCTTGGTTCATGTCCTAA showed a sensor-assay potency score (higher = more potent) of -1.03. Turning to ATCTTCTTCTTCTACAGCCTTA, the sensor-assay potency score (higher = more potent) is -0.913.

For TTAGCAACATCTTCTGTTCCAG, the sensor-assay potency score (higher = more potent) was 0.0236. In turn, TAGCTTGGAACACTGGATCAAC had a sensor-assay potency score (higher = more potent) of -0.999. Sequence AAATTTAGCAACATCTTCTGTT returned a sensor-assay potency score (higher = more potent) of 0.377.

The target of a further experiment is PSMG3. The experiment is described as above. Conditions: shRNA.
On to TTTGTGGTGAGCACAGGCTTGC, for which the sensor-assay potency score (higher = more potent) is -0.665. On to TTGAGACACAAACGCTACCAGG, for which the sensor-assay potency score (higher = more potent) was -0.891.

For TCTTCTGCTTCGATATCACCAA, the sensor-assay potency score (higher = more potent) was -0.805. In turn, TAAAAAAGAAATTTCCTCCTAC gave a sensor-assay potency score (higher = more potent) of 0.923. On to TTCCAGCTTCTTGAGACACAAA, for which the sensor-assay potency score (higher = more potent) is -1.35. TGAGACACAAACGCTACCAGGT had a sensor-assay potency score (higher = more potent) of -0.363. As to AACGCTACCAGGTTCTTTGCAA, the sensor-assay potency score (higher = more potent) came to 0.042. TCTGTTTCCAGCTTCTTGAGAC: the sensor-assay potency score (higher = more potent) stood at 0.0937.

With TTGTCCTTCACGGCCACGGCGA, the sensor-assay potency score (higher = more potent) is -1.48. ATGGATGAGAGGCTCATCCTGC showed a sensor-assay potency score (higher = more potent) of -1.3. Regarding TTTTGTGGTGAGCACAGGCTTG, the sensor-assay potency score (higher = more potent) was -0.949. On to TTCTCAAACACAAGCAACGATT, for which the sensor-assay potency score (higher = more potent) is -1.54.

The next experiment deals with PSPH. The experiment is described as above. The settings on record: shRNA.
Turning to TGCTATGAGTCTCTGCACCTGC, the sensor-assay potency score (higher = more potent) came out at 0.0571.

In turn, TAACTTGTAAAAATTCATCTGA gave a sensor-assay potency score (higher = more potent) of 0.913. Take TAAGCAAACAGTATCAATCTGT: the sensor-assay potency score (higher = more potent) came to 0.453. Sequence TTAAAGTAGAATTTCAGCCTAT gave a sensor-assay potency score (higher = more potent) of 0.23.

Turning to TCACTTTTCCTTTTCCACCAGA, the sensor-assay potency score (higher = more potent) is -0.287.

TTTGGCGTTATCCTTGACTTGT: the sensor-assay potency score (higher = more potent) is -1.02. For AACCTGAACATTTCGCTCCTGT, the sensor-assay potency score (higher = more potent) was determined as 0.681. Same read-out and setting: the figure for AAAACCTGCATATTCACCGTTA is 0.263; for TTGCTCTGCTATGAGTCTCTGC it is -0.739. Sequence TTATCCTTGACTTGTTGCCTGA yielded a sensor-assay potency score (higher = more potent) of -0.324. Sequence TCTTCTCTGATGACCGTGCTGT had a sensor-assay potency score (higher = more potent) of 0.253.

A further experiment addresses PSRC1. Described as above. Conditions: shRNA.
TTCGAGTTGACAGAGAATCCGG came in with a sensor-assay potency score (higher = more potent) of 0.0316. Sequence TCTGGAGTCACCAACACTGTTA showed a sensor-assay potency score (higher = more potent) of -0.586. In the case of TATCATTACTCCGGAGTCGAGG, the sensor-assay potency score (higher = more potent) is -0.921. The same measure, in the same setting: in the case of TTTGCTACTGAAGTCTTGCTTG it was -0.274; in that of TCGGACAGGACTATCCTTCAGC, -0.556.

Regarding TCGCTGGGAAACAGGAACCTTG, the sensor-assay potency score (higher = more potent) was -1.78. On the same count and under the same terms, the figure for TTTCCCGCACTCTGTGTCCTGC is -0.995. The sequence TAGGCTGAGCCTCACACCCTGG yielded a sensor-assay potency score (higher = more potent) of -1.11. Still for that read-out and setting: the figure for TTGACAGAGAATCCGGAGGTAG is -1.05; for TCGAGTTGACAGAGAATCCGGA it is 0.42. For the sequence TATTTGTTCATTTCACTGCTGG, the sensor-assay potency score (higher = more potent) is 0.584.
